Experimental data from PubChem BioAssay AID1347076 (National Center for Advancing Translational Sciences (NCATS), 2019).
Out of some 400,000 compounds screened, about 13,000 (3.2%) were called active. Not shown: some 18% with an inconclusive outcome. Calls come from the whole dose curve; as a rule, active = well fitted cell-killing curve with a large enough effect; inconclusive = small, poorly fitted or top-dose-only effect, or effect the other way; inactive = flat fitted curve, though single readings scatter. The entries come from a sample that favours actives as a whole. A call without a number means that no potency is given here.

Assay: qHTS assay for MDR1-selective chemotherapeutics: Primary screen using the drug-selected MDR subline cells KB-V1; note: nearly all actives have a fitted effect of over 60% in size
Settings: KB-V1 MDR cells viability, CellTiter-Glo, 72 h; series mostly up to 46.1 µM
Procedure, shortened: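 Compound-treated KB-V1 multidrug-resistant cells, 72 h, 37 degrees C; viability by CellTiter-Glo. Fitted qHTS curves give the values.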
Potency is the fitted concentration of half-maximal effect.

| Structure (SMILES) | Potency |
| --- | --- |
| CN(Cc1ccc(C(F)(F)F)cc1)C(=O)[C@H]1O[C@@H](n2cnc3c(N)ncnc32)[C@H](O)[C@@H]1O | inactive |
| Cc1cccc(C(=O)N[C@H](C(=O)NCc2cccs2)C(C)C)c1 | 9.2 µM (active) |
| Cc1nnc(SCC(=O)N2CCN(c3ccccc3)CC2)n1-c1ccccc1 | inactive |
| O=C(C[C@H]1C[C@@H]2c3cc(NC(=O)C4CCC4)ccc3O[C@@H]2[C@H](CO)O1)NC1CCCCC1 | inactive |
| CCOC(=O)C1CCN(C(=O)c2ccc3c(=O)n4nc(Nc5ccccc5CC)sc4nc3c2)CC1 | inactive |
| O=C(NCc1ccccc1)C1CNCC(C(=O)NCc2ccccc2)C1 (stereo unspecified) | inactive |
| COc1ccc(NC(=O)c2ccc3nc(CCc4ccccc4)oc3c2)c(OC)c1 | inactive |
| COc1ccccc1N1CCN(C(=O)c2cc(=O)c3cc(C)ccc3o2)CC1 | inactive |
| O=[N+]([O-])c1ccc(S(=O)(=O)N2CCN(c3nc(-c4ccccc4)nc4ccccc34)CC2)cc1 | inactive |
| CCCCN(C(C)=O)c1ccc2c(c1)C1CC2CCN1Cc1ccccc1 (stereo unspecified) | inactive |
| COc1cccc(CNCc2c(C(=O)O)n(Cc3ccc(C)cc3)c3cc(C)ccc23)c1OC | inactive |
| O=C(C[C@H]1C[C@H]2c3cc(NS(=O)(=O)c4ccc(F)cc4)ccc3O[C@H]2[C@H](CO)O1)NCc1cc(F)ccc1F | inactive |
| O=c1cc(CSc2ncn[nH]2)[nH]c2ccc(F)cc12 | inactive |
| CCc1ccc(C(CNc2nc(C(F)(F)F)nc3ccccc23)N(C)C)cc1 (stereo unspecified) | 16.4 µM (active) |
| CCCn1c(=N)n(CC(=O)c2ccc(Cl)c(Cl)c2)c2ccccc21 | inactive |
| Cc1ccc(CC2(C)C(=O)Nc3ccc(OC(F)(F)F)cc32)cc1 (stereo unspecified) | inactive |
| CC(C)c1ccc(NC(=O)Cn2c3ncccc3c(=O)n2-c2ccccc2)cc1 | inactive |
| Cc1ccc(S(=O)(=O)n2nc(C)c(S(=O)(=O)N3CCCCCC3)c2C)cc1 | inactive |
| Cc1ccc2c(CN3CCN(S(=O)(=O)c4ccccc4C(F)(F)F)CC3)cc(=O)oc2c1 | inactive |
| Cc1nn(-c2ccccc2)c(Cl)c1/C=C/C(=O)c1ccc(O)cc1 | 20.6 µM (active) |
| CC1Cc2ccccc2N1C(=O)Cn1cnc2ccccc2c1=O (stereo unspecified) | inactive |
| Cc1cc2nc(-c3ccc(Cl)cc3)c(Cc3cccc(F)c3)n2c(C)c1Br | inactive |
| Cc1ccc(CN(C)CC(=O)Nc2cccc([N+](=O)[O-])c2)o1 | inactive |
| COCCNc1nc(N)c([N+](=O)[O-])c(N2CCCCCC2)n1 | inactive |

| Structure (SMILES) | Potency |
| --- | --- |
| CC(=NNC(N)=O)C1CC2CCC1CC2 (stereo unspecified) | inactive |
| O=C(CN1c2ccccc2S(=O)(=O)c2ccccc21)Nc1cccc(C(F)(F)F)c1 | inactive |
| C/C=C/C(=O)Nc1ccc(N2CCN(c3ccc(C(F)(F)F)cn3)CC2)nc1 | inactive |
| C[C@@H]1CN([C@@H](C)CO)C(=O)CCCn2nncc2CO[C@@H]1CN(C)S(=O)(=O)c1ccc(-c2ccccc2)cc1 | inactive |
| CCc1ccc(OC2(C)CCN(CCOc3ccc(C)cc3)C2)cc1 (stereo unspecified) | inactive |
| CN(C)C(=O)c1cccc(-c2cnc3c(NC=O)cc(-c4ccc(C(=O)N5CCOCC5)cc4)cn23)c1 | inactive |
| Cc1ccc2nc(-c3ccco3)c(Cc3cccc(Cl)c3)n2c1 | inactive |
| C(=Nc1ccc(/C=C/c2ccnc3ccccc23)cc1)c1cc2c3c(c1)CCCN3CCC2 | inactive |
| COc1ccc(-c2nc3ccc(Br)cn3c2Cc2ccc(C)cc2)cc1OC | inactive |
| CCCN(CC(=O)NC(=O)NC1CCCCC1)CC(=O)Nc1cc(Cl)ccc1Cl | 4.11 µM (active) |
| C[C@H](CO)N1C[C@H](C)[C@H](CN(C)C(=O)c2ccncc2)OCc2ccccc2-c2c(n(C)c3ccccc23)C1=O | inactive |
| O=S(=O)(/N=C(/Nc1ccccn1)c1ccccc1)c1ccc(Cl)cc1 | 14.6 µM (active) |
| CCC(C(=O)OCC(=O)Nc1ccccc1-c1ccccc1)c1ccccc1 (stereo unspecified) | inactive |
| CC1CN(C(=O)c2cccc(NS(=O)(=O)c3ccc(Br)cc3)c2)CC(C)O1 (stereo unspecified) | inactive |
| O=C(CN1CCCCC1)Nc1ccccc1C(=O)NC1CC1 | inactive |
| CCCNC(=O)C1(C)CCN(C(=O)c2ccc(F)cc2Cl)C1 (stereo unspecified) | inactive |
| Cc1cc(Br)cn2c(Cc3ccsc3)c(-c3ccc(C#N)cc3)nc12 | inactive |
| Cc1[nH]c2ccccc2c1C(=O)C(=O)NCc1nnnn1-c1cccc(F)c1 | inactive |
| Fc1ccc(CSc2nnc(-c3cc4c(s3)-c3ccccc3CC4)o2)cc1 | 20.6 µM (active) |
| COc1ccc(/C(N)=N/OC(=O)Cc2ccccc2)cc1 | inactive |
| CCCC(C(=O)n1nc(C)cc1C)C(NS(=O)(=O)c1ccc(C)cc1)c1ccccc1 (stereo unspecified) | 23.1 µM (active) |
| CCc1ccc(S(=O)(=O)N/N=C\c2ccc([N+](=O)[O-])o2)cc1 | inactive |
| CCOC(=O)C1=CCC(c2ccc(F)cc2)N(S(=O)(=O)c2ccc(C)cc2)C1 (stereo unspecified) | inactive |
| COc1ccc(C(=NN)c2ccc(OC)cc2)cc1 | inactive |

| Structure (SMILES) | Potency |
| --- | --- |
| O=C(c1cc(C2CCCCN2S(=O)(=O)c2ccccc2)on1)N1CCOCC1 (stereo unspecified) | inactive |
| O=C(NCCN1CCOCC1)c1ccc2c(c1)N(Cc1ccc(Cl)cc1)CCS2 | inactive |
| CCOC(=O)C1=CC[C@@H](c2ccccc2)N(S(=O)(=O)c2ccc(C)cc2)[C@H]1c1cccc(OC)c1 | inactive |
| COc1ccc(CCNC(=O)CCCCn2c(=O)c3ccccc3n(Cc3ccccc3)c2=O)cc1OC | inactive |
| CC(=O)NC1=NN(C(C)=O)C(C)(CCS(=O)(=O)c2ccc(Cl)c(Cl)c2)S1 (stereo unspecified) | inactive |
| N#CCc1c[nH]c2ccc([N+](=O)[O-])cc12 | inactive |
| COc1cccc(C(=O)Nc2nc3ccc(S(C)(=O)=O)cc3s2)c1 | inactive |
| CC(C)COP(=O)(c1ccc(N(C)C)cc1)C(Nc1ccccc1)c1cccnc1 (stereo unspecified) | 23.1 µM (active) |
| CCCCC(=O)OC1=CN(Cc2ccccc2)S(=O)(=O)c2ccccc21 | inactive |
| COc1ccc(NC(=O)C2(C)Cc3c(-c4cccc(NC(C)=O)c4)ccnc3O2)cc1OC (stereo unspecified) | inactive |
| COc1ccc(C2=Nc3ccccc3NC(=O)C2N(C(=O)c2cc3ccccc3[nH]2)c2ccccc2)cc1 (stereo unspecified) | inactive |
| COC(=O)c1c(NC(=O)CN2C(=O)NC(CCc3ccccc3)C2=O)sc2c1CCCCC2 (stereo unspecified) | inactive |
| CC(C)Cn1c(N)c(C(=O)NCc2cccs2)c2nc3ccccc3nc21 | 10.3 µM (active) |
| O=C(Nc1ccc(S(=O)(=O)Nc2ncccn2)cc1)c1cncc(Br)c1 | inactive |
| CC1(C(=O)NS(=O)(=O)Cc2cccc(Cl)c2)CCN1C(=O)Cc1ccccc1 (stereo unspecified) | inactive |
| CCOc1ccc(C2C(C(=O)NC)=C(C)Nc3nc4ccccc4n32)cc1OC (stereo unspecified) | inactive |
| Cn1cccc1Cc1nnc(SCC(=O)NCCc2ccccc2)n1-c1ccc(F)cc1 | inactive |
| Cc1nc(CNS(=O)(=O)c2ccc(Oc3ccccc3)cc2)cs1 | 8.2 µM (active) |
| COC(=O)c1ccccc1NS(=O)(=O)c1ccc2c(c1)CCCN2C(C)=O | inactive |
| Cc1ccccc1C#CC1=CC(=O)CC(C)(C)C1 | inactive |
| CC1(C)CN(Cc2cccnc2)C(=O)[C@H]1CC(=O)Nc1ccc(Br)cc1 | inactive |
| O=C(Nc1ccc(Cl)cc1)c1csc([C@@H]2O[C@H](CO)[C@H](O)[C@H](O)[C@H]2O)n1 | inactive |
| CC(CNC(=O)c1nnc(Cc2cccc(F)c2)o1)c1ccccc1 (stereo unspecified) | inactive |
| CC(=O)c1ccc(-c2cnc3c(NC=O)cc(-c4cccc(NS(C)(=O)=O)c4)cn23)cc1 | inactive |

| Structure (SMILES) | Potency |
| --- | --- |
| O=C(CN1CCN(S(=O)(=O)c2ccc3ccccc3c2)CC1)NC(=O)NC1CCCCC1 | 18.4 µM (active) |
| COc1ccc(N(Cc2ccccc2)S(=O)(=O)c2cccc(C(=O)O)c2)cc1 | inactive |
| C/C(=N\NC(=O)CSc1nc2ccccc2c(=O)n1-c1ccccc1C)c1cccs1 | 2.31 µM (active) |
| CSc1ncnc2c1ncn2CCCNCc1ccco1 | inactive |
| Cc1ccc(CSc2ccc(S(=O)(=O)N3CCCCC3)cn2)cc1 | inactive |
| Cc1cc(C(=O)CSc2nc(N)cc(=O)[nH]2)c(C)n1Cc1ccco1 | inactive |
| CC(C)(C)C(=O)c1c(N)[nH]c(C(=O)c2ccccc2)c1-c1ccc(F)cc1 | inactive |
| COC(=O)N/N=C/c1cn(CCCOc2ccc(C)cc2)c2ccccc12 | 18.4 µM (active) |
| CCc1ccc(CNC(=O)C2CCCN(c3nc4ccccc4o3)C2)cc1 (stereo unspecified) | 14.6 µM (active) |
| O=c1oc2ccccc2cc1-c1cn(-c2ccccc2)c(=S)[nH]1 | 5.8 µM (active) |
| COc1cc(/C=N/NC(=O)c2ccc(N3CCCC3=O)cc2)ccc1O | inactive |
| CCN(CC)CCNc1ncnc2c1cnn2-c1cc(Cl)ccc1C | inactive |
| O=C(CN1CCN(S(=O)(=O)c2ccc(Cl)s2)CC1)NCc1ccc(Cl)cc1 | 3.66 µM (active) |
| OC(c1ccccc1)c1nc(-c2cnc3ccccc3c2)cs1 (stereo unspecified) | 16.4 µM (active) |
| C[C@@H]1CN([C@@H](C)CO)C(=O)CCCn2nncc2CO[C@H]1CN(C)C(=O)Nc1ccc(C(F)(F)F)cc1 | inactive |
| COc1cccc(CN(C)C(=O)CC[C@H]2O[C@@H](n3cnc4c(NC(=O)c5ccccc5)ncnc43)[C@H](O)[C@@H]2O)c1 | inactive |
| CSc1ccc(CN2CCC2(C)C(=O)Nc2ccc(C)c(O)c2)cc1 (stereo unspecified) | inactive |
| Cn1c(=O)n(C)c2cc(/C=N/NC(=O)c3cccc(Br)c3)ccc21 | inactive |
| Cc1cccc(C)c1NC(=O)COC(=O)c1c(C)nn(-c2ccccc2)c1C | inactive |
| Cc1ccc(Cc2c(-c3ccco3)nc3ccc(Cl)cn23)cc1 | inactive |
| Cc1cc(C)c(S(=O)(=O)NN=C2c3ccccc3[C@H]3Cc4csc[n+]4[C@@H]23)c(C)c1 | inactive |
| CCCCCc1c(C)nc(N2CCN(Cc3ccc4c(c3)OCO4)CC2)[nH]c1=O | inactive |
| CSc1nc2ccc(S(=O)(=O)N3CCc4ccccc43)cc2s1 | 3.66 µM (active) |
| CC12CCC(C(=O)N(NC(=O)c3ccccc3O)C1=O)C2(C)C (stereo unspecified) | 3.26 µM (active) |
